Several values for one entry are separate records, joined by “and”; a condition that tells them apart may be missing. Identical values can stand only once. The campaign covered roughly 5,500 compounds. About 2,000 (36%) were called active. Inconclusive results (about 18%) are left out. No stated cut-off is given here; in the data, active means normalized growth mostly below about 0.91 (no sharp cut-off); inconclusive means no clear call, values can overlap the other calls; inactive means mostly above about 0.92. This is one part of the list.
Test: chemical genetic growth profiling, strain panel (AID 1159580);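 further: tested at 20 µM; growth read once vehicle control cultures reached saturation at 30 °C; 1 = growth at the plate median or of vehicle wells; lower values mean less growth of the strain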
Conditions: growth OD

Measured: normalized growth

CCC1C(=O)OCC1Cc1cncn1C (stereo unspecified)
inactive: S. cerevisiae deletion strains, locus YJR075W, strain HOC1, active compounds read low 1.01 and 0.997 and 1.02 | S. cerevisiae deletion strains, locus YKL009W, strain mrt4, active compounds read low 0.99 and 0.991 | S. cerevisiae deletion strains, locus YKL068W, active compounds read low 1 and 0.995 | S. cerevisiae deletion strains, locus YKL085W, strain MDH1 (second series), active compounds read low 1.01 and 1.04 | S. cerevisiae deletion strains, locus YKL085W, strain MDH1, active compounds read low 1.01 and 1.04 | S. cerevisiae deletion strains, locus YKL160W, strain elf1, active compounds read low 1.03 and 1.01 | S. cerevisiae deletion strains, locus YKL190W, strain CNB1, active compounds read low 1.02 and 1.01 | S. cerevisiae deletion strains, locus YKR001C, strain vps1, active compounds read low 1.01 | S. cerevisiae deletion strains, locus YKR026C, strain gcn3, active compounds read low 1.02 and 0.993 | S. cerevisiae deletion strains, locus YKR091W, strain srl3, active compounds read low 1.02 | S. cerevisiae deletion strains, locus YLL001W, strain dnm1, active compounds read low 1.02 | S. cerevisiae deletion strains, locus YLL026W, active compounds read low 1.01 and 1.02 | S. cerevisiae deletion strains, locus YLL041C, strain sdh2, active compounds read low 1.01 and 1.02 | S. cerevisiae deletion strains, locus YLR027C, strain aat2, active compounds read low 1.02 and 1.01 | S. cerevisiae deletion strains, locus YLR039C, strain RIC1, active compounds read low 1.02 and 1.07 | S. cerevisiae deletion strains, locus YLR058C, strain SHM2, active compounds read low 1.01 | S. cerevisiae deletion strains, locus YLR102C, strain apc9, active compounds read low 1.01 and 0.998 | S. cerevisiae deletion strains, locus YLR113W, strain HOG1, active compounds read low 0.972 | S. cerevisiae deletion strains, locus YLR221C, strain rsa3, active compounds read low 1.02 and 1.01 | S. cerevisiae deletion strains, locus YLR258W, strain gsy2, active compounds read low 1.02 and 1.01 | S. cerevisiae deletion strains, locus YLR262C, strain YPT6 (second series), active compounds read low 1.04 and 1.05 | S. cerevisiae deletion strains, locus YLR262C, strain YPT6, active compounds read low 1.04 and 1.1 | S. cerevisiae deletion strains, locus YLR268W, strain sec22, active compounds read low 1.06 and 0.999 | S. cerevisiae deletion strains, locus YLR320W, strain mms22, active compounds read low 1.03 and 1.02 | S. cerevisiae deletion strains, locus YLR330W, strain CHS5, active compounds read low 1.01 | S. cerevisiae deletion strains, locus YLR342W, strain FKS1 (second series), active compounds read low 0.996 and 1 | S. cerevisiae deletion strains, locus YLR342W, strain FKS1, active compounds read low 1.02 | S. cerevisiae deletion strains, locus YLR357W, strain rsc2, active compounds read low 0.988 and 0.997 | S. cerevisiae deletion strains, locus YLR370C, strain arc18, active compounds read low 1.01 and 1.02 | S. cerevisiae deletion strains, locus YLR371W, strain rom2, active compounds read low 1.01 and 0.995 | S. cerevisiae deletion strains, locus YLR384C, strain iki3, active compounds read low 1.02 and 1.03 | S. cerevisiae deletion strains, locus YLR418C, strain cdc73, active compounds read low 1.02 | S. cerevisiae deletion strains, locus YML016C, strain PPZ1, active compounds read low 1.01 | S. cerevisiae deletion strains, locus YML032C, strain rad52, active compounds read low 1.03 and 0.985 | S. cerevisiae deletion strains, locus YML120C, strain ndi1, active compounds read low 1.02 and 1.03 | S. cerevisiae deletion strains, locus YML124C, strain tub3, active compounds read low 1.01 and 0.994 | S. cerevisiae deletion strains, locus YMR058W, strain fet3, active compounds read low 1.01 and 1.02 | S. cerevisiae deletion strains, locus YMR078C, strain ctf18, active compounds read low 1.02 and 0.99 | S. cerevisiae deletion strains, locus YMR125W, strain sto1, active compounds read low 1.02 | S. cerevisiae deletion strains, locus YMR129W, active compounds read low 1.01 and 1.02 | S. cerevisiae deletion strains, locus YMR205C, strain PFK2, active compounds read low 1.04 and 1.02 | S. cerevisiae deletion strains, locus YMR223W, strain ubp8, active compounds read low 0.991 and 1 | S. cerevisiae deletion strains, locus YMR231W, strain pep5, active compounds read low 1.02 and 1.01 | S. cerevisiae deletion strains, locus YMR263W, strain SAP30, active compounds read low 1.01 and 0.995 and 1.02 | S. cerevisiae deletion strains, locus YMR307W, strain GAS1, active compounds read low 0.989 and 1.01 and 0.99 | S. cerevisiae deletion strains, locus YNL067W, strain RPL9B, active compounds read low 1.01 | S. cerevisiae deletion strains, locus YNL071W, strain lat1, active compounds read low 1.01 and 1.02 | S. cerevisiae deletion strains, locus YNL128W, strain TEP1, active compounds read low 1.01 | S. cerevisiae deletion strains, locus YNL153C, strain GIM3, active compounds read low 1.02 and 0.971 | S. cerevisiae deletion strains, locus YNL175C, strain NOP13, active compounds read low 1.01 and 0.972 | S. cerevisiae deletion strains, locus YNL183C, strain NPR1, active compounds read low 0.95 | S. cerevisiae deletion strains, locus YNL197C, strain WHI3, active compounds read low 1.01 and 0.989 | S. cerevisiae deletion strains, locus YNL209W, strain ssb2, active compounds read low 1.02 | S. cerevisiae deletion strains, locus YNL224C, strain SQS1, active compounds read low 1 and 0.989 | S. cerevisiae deletion strains, locus YNL233W, strain BNI4, active compounds read low 1.01 and 1.02 | S. cerevisiae deletion strains, locus YNL248C, strain rpa49, active compounds read low 1 and 1.01 | S. cerevisiae deletion strains, locus YNL250W, strain rad50, active compounds read low 1.01 and 0.986 | S. cerevisiae deletion strains, locus YNL271C, strain bni1, active compounds read low 1.01 | S. cerevisiae deletion strains, locus YNL298W, strain CLA4, active compounds read low 1.01 and 0.999 | S. cerevisiae deletion strains, locus YNL307C, strain MCK1, active compounds read low 1.02 and 1.01 | S. cerevisiae deletion strains, locus YNL322C, strain KRE1 (second series), active compounds read low 1.02 | S. cerevisiae deletion strains, locus YNL322C, strain KRE1, active compounds read low 1.01 | S. cerevisiae deletion strains, locus YNR049C, strain mso1, active compounds read low 1.02 and 1.01 | S. cerevisiae deletion strains, locus YNR052C, strain pop2, active compounds read low 1.01 and 0.997 | S. cerevisiae deletion strains, locus YOL006C, strain TOP1, active compounds read low 1.1 and 1.08 | S. cerevisiae deletion strains, locus YOL012C, strain htz1 0.844 and 0.846 | S. cerevisiae deletion strains, locus YOL147C, strain pex11, active compounds read low 1.02 and 0.99 | S. cerevisiae deletion strains, locus YOR001W, strain rrp6, active compounds read low 0.998 and 1.02 | S. cerevisiae deletion strains, locus YOR061W, strain CKA2, active compounds read low 1.01 and 1.02 | S. cerevisiae deletion strains, locus YOR069W, strain VPS5, active compounds read low 1.01 | S. cerevisiae deletion strains, locus YOR070C, strain gyp1, active compounds read low 1.02 | S. cerevisiae deletion strains, locus YOR080W, strain dia2, active compounds read low 1.02 | S. cerevisiae deletion strains, locus YOR083W, strain WHI5 (second series), active compounds read low 0.992 and 1 | S. cerevisiae deletion strains, locus YOR083W, strain WHI5, active compounds read low 1.02 | S. cerevisiae deletion strains, locus YOR106W, strain vam3, active compounds read low 1.02 | S. cerevisiae deletion strains, locus YOR136W, strain idh2, active compounds read low 1.02 and 1 | S. cerevisiae deletion strains, locus YOR144C, strain elg1, active compounds read low 1.02 and 0.993 | S. cerevisiae deletion strains, locus YOR184W, strain ser1, active compounds read low 1.04 and 1.01 | S. cerevisiae deletion strains, locus YOR231W, strain MKK1, active compounds read low 0.976 | S. cerevisiae deletion strains, locus YOR265W, strain rbl2, active compounds read low 1.02 and 1.01 | S. cerevisiae deletion strains, locus YOR270C, strain vph1, active compounds read low 1.02 and 1.07 | S. cerevisiae deletion strains, locus YOR290C, strain snf2, active compounds read low 1.03 and 0.969 | S. cerevisiae deletion strains, locus YOR316C, strain cot1, active compounds read low 1.02 and 0.999 | S. cerevisiae deletion strains, locus YPL051W, strain arl3, active compounds read low 1.02 and 1.01 | S. cerevisiae deletion strains, locus YPL055C, strain LGE1, active compounds read low 1.06 and 1 | S. cerevisiae deletion strains, locus YPL078C, strain atp4, active compounds read low 1.02 and 1.01 | S. cerevisiae deletion strains, locus YPL106C, strain sse1, active compounds read low 1.02 | S. cerevisiae deletion strains, locus YPL240C, strain hsp82, active compounds read low 1.03 and 1.02 | S. cerevisiae deletion strains, locus YPL241C, strain CIN2, active compounds read low 1.01 | S. cerevisiae deletion strains, locus YPL256C, strain CLN2, active compounds read low 0.979 | S. cerevisiae deletion strains, locus YPR119W, strain clb2, active compounds read low 1.01 and 0.99 | S. cerevisiae deletion strains, locus YPR141C, strain kar3, active compounds read low 1.01 and 1 | S. cerevisiae deletion strains, locus YPR163C, strain tif3, active compounds read low 1.03 and 0.994 | S. cerevisiae deletion strains, locus YPR167C, strain met16, active compounds read low 1.02 and 0.995 | S. cerevisiae deletion strains, strain wtn01, active compounds read low 1.03 and 0.997 | S. cerevisiae strains, strain wild type, active compounds read low 1.01

Source: PubChem BioAssay AID1159580 (chemical genetic matrix, 2015)
